Over roughly 81,000 sequences, “one-hybrid fitness for binding parS DNA” has its median near -0.17; the highest 2% begin near 0.51. The sample holds the highest values, similar sequences and a random draw of the others, so the mix is not that of the screen.
B1: Caulobacter ParB omega fusion; a variant is named by its letters at X, in order, B8GW30 (parent)
chain: MESVVVGEPGMSEGRRGLGRGLSALLGEVDAAPAQAPGEQLGGSREAPIEILQRNPDQPRRTFREEDLEDLSNSIREKGVLQPILVRPSPDTAGEYQIVAGERAWRAAQRAGLKTVPIMVRELDDLAVLEIGIIENVQRADLNVLEEALSYKVLMEKFERTQENIAQTIGKSXSHVANXMRLLXLPDEVQSYLVSGELTAXHARAIAAAADPVALAKQIIEGGLSVRETEALARKAPNLSAGKSKGGRPPRVKDTDTQALESDLSSVLGLDVSIDHRGSTGTLTITYATLEQLDDLCNRLTRGI

Variants of: B1
Experiment: one-hybrid fitness for binding parS DNA (scaled: cognate 1, non-cognate 0); higher = stronger binding
Conditions: with parS DNA site
In short: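 Bacterial one-hybrid selection in E. coli USO rpoZ- hisB- pyrF- with a HIS3 reporter carrying the site 19 bp from the promoter, screening Caulobacter ParB libraries with four specificity codons randomised (NNS). Cells grew 48 hours at 37°C on M9-minus-histidine plus 0.1 mM IPTG and 5 mM 3-AT. Plasmids before and after selection were Illumina-sequenced, three replicate libraries pooled, and variants under 10 reads dropped. Fitness is the log change in variant-to-wild-type read ratio, rescaled to cognate 1, non-cognate 0.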

Variant | one-hybrid fitness for binding parS DNA
RLKQ | ≤ 0.2
TPAN | ≤ 0.2
FQLR | ≤ 0.2
LNTV | ≤ 0.2
MPHS | ≤ 0.2
CAAN | ≤ 0.2
RRHF | ≤ 0.2
RDHC | ≤ 0.2
RMHL | ≤ 0.2
RRHQ | ≤ 0.2
RMHC | 0.979
RCHC | 1
RRHC | 0.616
RSHC | 0.968
RPHC | ≤ 0.2
RSHF | 0.257
REHC | ≤ 0.2
RMHK | ≤ 0.2
MHLM | ≤ 0.2
TNRP | ≤ 0.2
MWSS | ≤ 0.2
SVES | ≤ 0.2
RICN | 0.447

Variant | one-hybrid fitness for binding parS DNA
RHCH | ≤ 0.2
RKCN | 0.302
RRCD | ≤ 0.2
RKCS | 0.855
RICH | 0.24
RHCS | 0.938
RKCP | ≤ 0.2
RHCP | ≤ 0.2
RRCS | 0.67
RICS | 1.02
RRCP | ≤ 0.2
PGNH | ≤ 0.2
VCRG | ≤ 0.2
IYRT | ≤ 0.2
LYPG | ≤ 0.2
CREE | ≤ 0.2
CEDV | ≤ 0.2
YGYI | ≤ 0.2
FTNL | ≤ 0.2
MSES | ≤ 0.2
RLCN | 0.457
RLCS | 1.03
RFCP | ≤ 0.2

Variant | one-hybrid fitness for binding parS DNA
RCCS | 1.01
RPCS | ≤ 0.2
RLCH | 0.22
RTCS | 0.99
RFCN | 0.375
RTCH | 0.289
RTCP | ≤ 0.2
RFCS | 1
RCCP | 0.223
PMLA | ≤ 0.2
LCAF | ≤ 0.2
IIKG | ≤ 0.2
WMTR | ≤ 0.2
RCFL | ≤ 0.2
LMPT | ≤ 0.2
VVHG | ≤ 0.2
EKSI | ≤ 0.2
RMCS | 1.01
RSCN | 0.407
RACP | ≤ 0.2
RMCP | ≤ 0.2
RACH | 0.306
RSCH | 0.223

Variant | one-hybrid fitness for binding parS DNA
RSCS | 0.995
RACS | 1
RMCD | ≤ 0.2
CVLT | ≤ 0.2
RWPM | ≤ 0.2
GPYM | ≤ 0.2
RKFF | ≤ 0.2
RKFY | 0.363
RKAQ | ≤ 0.2
RKAM | 0.264
RKFC | 0.878
RKAC | 0.878
AFRC | ≤ 0.2
LDSE | ≤ 0.2
NVKW | ≤ 0.2
VMRY | ≤ 0.2
RTCF | 0.252
RSCM | 0.347
RMCT | 0.888
RDCT | ≤ 0.2
RCCT | 0.913
RMCL | ≤ 0.2
RTCM | 0.298

Variant | one-hybrid fitness for binding parS DNA
RECT | ≤ 0.2
RTCT | 0.917
RMCM | 0.362
RPCT | ≤ 0.2
RSCT | 0.809
YHLN | ≤ 0.2
EVTM | ≤ 0.2
RFLI | ≤ 0.2
QHYD | ≤ 0.2
IDQR | ≤ 0.2
NLHV | ≤ 0.2
MGRC | ≤ 0.2
RAEA | 0.476
RREA | 0.802
RCEA | 0.515
RSEA | 0.476
RQEA | 0.554
RPEA | ≤ 0.2
RLEA | 0.567
RFEA | 0.454
TIMD | ≤ 0.2
PRLC | ≤ 0.2
MSLL | ≤ 0.2

Variant | one-hybrid fitness for binding parS DNA
FHAL | ≤ 0.2
SRDG | ≤ 0.2
AALF | ≤ 0.2
LFAM | ≤ 0.2
RDEA | ≤ 0.2
RYEA | 0.548
RKEA | 0.515
RTEA | 0.58
RHEA | 0.512
FASM | ≤ 0.2
SHST | ≤ 0.2
GLPS | ≤ 0.2
DMPT | ≤ 0.2
YLIW | ≤ 0.2
FRKA | ≤ 0.2
LMTN | ≤ 0.2
GIRR | ≤ 0.2
LALL | ≤ 0.2
RDFG | ≤ 0.2
RSFG | 0.94
RPFG | ≤ 0.2
RSFK | ≤ 0.2
RCFG | 1.01

Variant | one-hybrid fitness for binding parS DNA
REFG | ≤ 0.2
AKRC | ≤ 0.2
QSGM | ≤ 0.2
MCTL | ≤ 0.2
TMTY | ≤ 0.2
MHDG | ≤ 0.2
WDTK | ≤ 0.2
RQIA | 0.42
NQHA | ≤ 0.2
NQKA | ≤ 0.2
RQPA | ≤ 0.2
RQQA | 0.548
RQKA | 0.701
RQYA | 0.583
RQHA | 0.57
PQHA | ≤ 0.2
KQQA | ≤ 0.2
RQVA | 0.486

Source: a collection of fitness landscapes (doi:10.1016/j.celrep.2020.107928)
